“And” between values parts separate entries of the source, which are not always exact repeats. Identical values can stand only once. The panel holds about 79,000 compounds, 15% with a hit somewhere; the sample as a whole holds those more often. A structure can be active in one record and inactive in another. The source made the active and inactive calls. No stated cut-off is given here; in the data, active means growth inhibition above about 70%; inactive means the rest.

The values that follow come from PubChem BioAssay (NCI).

Experiment [1] in a line: NCI Yeast Anticancer Drug Screen. Data for the rad50 strain (AID 155).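 Further: 0% = growth of vehicle-only cultures of the same strain.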 The note with it: S. cerevisiae rad50 strain growth inhibition, stronger effect = higher value. In outline:
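Vehicle-treated cultures provide the reference for the growth inhibition reported for compound-exposed, repair-deficient yeast.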

Experiment [2] is described as follows: NCI Yeast Anticancer Drug Screen. Data for the mec2-1 strain (AID 157). The conditions noted are these: S. cerevisiae mec2-1 strain, stronger effect = higher value. The method in brief: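 Using mec2-1 yeast: add compound, measure growth, express inhibition versus vehicle-treated cultures.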
Experiment [3] is described as follows: NCI Yeast Anticancer Drug Screen. Data for the sgs1 mgt1 strain (AID 161).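 Further: 0% = growth of cultures given vehicle only.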 The conditions noted are these: S. cerevisiae sgs1 mgt1 strain, stronger effect = higher value. In outline: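 Percent growth inhibition was derived by comparing compound-exposed mutant yeast with vehicle-exposed cultures. The strain carries alterations in DNA damage repair.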
A short description of experiment [4]: NCI Yeast Anticancer Drug Screen. Data for the cln2 rad14 strain (AID 165).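 Further: 0% = growth equal to vehicle treated cultures.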 The conditions noted are these: S. cerevisiae cln2 rad14 strain, stronger effect = higher value. In outline: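 Yeast strain cln2 rad14, bearing defects in cell cycle control and DNA repair, serves as the test system; values reflect growth inhibition compared with vehicle.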
Experiment [5] in a line: NCI Yeast Anticancer Drug Screen. Data for the bub3 strain (AID 167). The conditions noted are these: S. cerevisiae bub3 mutant strain, stronger effect = higher value. In outline:
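Mutant yeast screening strain plus compound; vehicle-treated cultures serve as the 0% inhibition reference.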

Experiment [6] is described as follows: NCI Yeast Anticancer Drug Screen. Data for the mlh1 rad18 strain (AID 175). The conditions noted are these: S. cerevisiae mlh1 rad18 strain growth inhibition, stronger effect = higher value. In outline:
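Steps: expose repair-defective yeast to compound; measure growth; express inhibition against vehicle-treated controls.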

Setting [7] is: at 5.0 µM (retest, dose inferred, filed as 0.5).
[8] abbreviates: at 50.0 µM (retest, dose inferred, filed as 5.0).

On to `CCCCC(O)CC` (configuration not stated), for which the growth inhibition in experiment [1] (setting [7]) is -6% (inactive); in experiment [1] (setting [8]), 0% (inactive); in experiment [1] (at 50.0 µM), -10% (inactive) and 9.8% (inactive); in experiment [2] (setting [7]), -8% (inactive); in experiment [2] (setting [8]), -3% (inactive); in experiment [2] (at 50.0 µM) it was -42.2% (inactive) and 12.4% (inactive). Moreover, the growth inhibition is -2% (inactive) in experiment [3] (setting [7]); 1% (inactive) in experiment [3] (setting [8]); 11.6% (inactive) and 27.9% (inactive) in experiment [3] (at 50.0 µM); -3% (inactive) in experiment [4] (setting [7]); -1% (inactive) in experiment [4] (setting [8]); 4.65% (inactive) and 48.2% (inactive) in experiment [4] (at 50.0 µM). Besides, the growth inhibition in experiment [5] (setting [7]) was -6% (inactive); in experiment [5] (setting [8]), 0% (inactive); in experiment [5] (at 50.0 µM), -5.95% (inactive) and 1.55% (inactive); in experiment [6] (setting [7]) it was -4% (inactive); in experiment [6] (setting [8]), 0% (inactive); in experiment [6] (at 50.0 µM), 0.4% (inactive) and -1.7% (inactive).
On to `NC(CC(=O)O)C(=O)O` (configuration not stated), for which the growth inhibition is -2% (inactive) in experiment [1] (setting [7]); 2% (inactive) in experiment [1] (setting [8]); -21.4% (inactive) and 99.3% (active) and 3.3% (inactive) in experiment [1] (at 50.0 µM); -10% (inactive) in experiment [2] (setting [7]); -3% (inactive) in experiment [2] (setting [8]); -7.85% (inactive) and 99.6% (active) and 9.7% (inactive) in experiment [2] (at 50.0 µM). The growth inhibition in experiment [3] (setting [7]) is -3% (inactive); in experiment [3] (setting [8]), 0% (inactive); in experiment [3] (at 50.0 µM) it was -30.9% (inactive) and 98% (active) and -5.9% (inactive); in experiment [4] (setting [7]), 4% (inactive); in experiment [4] (setting [8]), -7% (inactive); in experiment [4] (at 50.0 µM) it was -7.75% (inactive) and 99.3% (active) and 16.6% (inactive). Besides, the growth inhibition in experiment [5] (setting [7]) was 5% (inactive); in experiment [5] (setting [8]) it was 0% (inactive); in experiment [5] (at 50.0 µM), -10.1% (inactive) and 99.6% (active) and -3.75% (inactive); in experiment [6] (setting [7]), -3% (inactive); in experiment [6] (setting [8]), 4% (inactive); in experiment [6] (at 50.0 µM), -14.1% (inactive) and 99.5% (active) and 21.2% (inactive).
As for `CCO/C(=C\C=O)C1CCC2C3CC=C4CC(OC(C)=O)CCC4(C)C3CCC12C` (configuration not stated), the growth inhibition in experiment [1] (setting [7]) was 7% (inactive); in experiment [1] (setting [8]) it was 45% (inactive); in experiment [1] (at 50.0 µM), 63.4% (inactive); in experiment [2] (setting [7]) it was -1% (inactive); in experiment [2] (setting [8]), 75% (active); in experiment [2] (at 50.0 µM) it was 51.5% (inactive). Further, the growth inhibition in experiment [3] (setting [7]) is 8% (inactive); in experiment [3] (setting [8]), 86% (active); in experiment [3] (at 50.0 µM) it was 55.9% (inactive); in experiment [4] (setting [7]), 2% (inactive); in experiment [4] (setting [8]) it was 53% (inactive); in experiment [4] (at 50.0 µM), 55.1% (inactive). In addition, the growth inhibition is -3% (inactive) in experiment [5] (setting [7]); 74% (active) in experiment [5] (setting [8]); 23.4% (inactive) in experiment [5] (at 50.0 µM); 14% (inactive) in experiment [6] (setting [7]); 94% (active) in experiment [6] (setting [8]); 53.5% (inactive) in experiment [6] (at 50.0 µM).
For `N#CC(=C1C=CC(=NOC(=O)Nc2cccc3ccccc23)C=C1)c1ccccc1`, the growth inhibition is 44% (inactive) in experiment [1] (setting [7]); 99% (active) in experiment [1] (setting [8]); 97.8% (active) in experiment [1] (at 50.0 µM); 35% (inactive) in experiment [2] (setting [7]); 99% (active) in experiment [2] (setting [8]); 97.7% (active) in experiment [2] (at 50.0 µM). Besides, the growth inhibition in experiment [3] (setting [7]) is 51% (inactive); in experiment [3] (setting [8]), 100% (active); in experiment [3] (at 50.0 µM) it was 98.5% (active); in experiment [4] (setting [7]) it was 10% (inactive); in experiment [4] (setting [8]) it was 99% (active); in experiment [4] (at 50.0 µM), 97.7% (active). Besides, the growth inhibition in experiment [5] (setting [7]) was 62% (inactive); in experiment [5] (setting [8]), 99% (active); in experiment [5] (at 50.0 µM), 98.3% (active); in experiment [6] (setting [7]) it was 30% (inactive); in experiment [6] (setting [8]), 99% (active); in experiment [6] (at 50.0 µM), 97.5% (active).
Take `C[C@@H](O)[C@H]1CC[C@H]2[C@@H]3CCC4=C/C(=N/O)CC[C@]4(C)[C@H]3CC[C@]12C`: the growth inhibition in experiment [1] (setting [7]) was 36% (inactive); in experiment [1] (setting [8]), 51% (inactive); in experiment [1] (at 50.0 µM), 7.4% (inactive); in experiment [2] (setting [7]), 15% (inactive); in experiment [2] (setting [8]) it was 20% (inactive); in experiment [2] (at 50.0 µM), 22.2% (inactive). Further, the growth inhibition is 44% (inactive) in experiment [3] (setting [7]); -34% (inactive) in experiment [3] (setting [8]); 36.1% (inactive) in experiment [3] (at 50.0 µM); 16% (inactive) in experiment [4] (setting [7]); 78% (active) in experiment [4] (setting [8]); -0.05% (inactive) in experiment [4] (at 50.0 µM). Moreover, the growth inhibition in experiment [5] (setting [7]) was -2% (inactive); in experiment [5] (setting [8]) it was 61% (inactive); in experiment [5] (at 50.0 µM), 80.8% (active); in experiment [6] (setting [7]), 54% (inactive); in experiment [6] (setting [8]), 68% (inactive); in experiment [6] (at 50.0 µM), 36.1% (inactive).
As for `Cc1noc(-c2ccc([N+](=O)[O-])o2)n1`, the growth inhibition in experiment [1] (setting [7]) was 6% (inactive); in experiment [1] (setting [8]), 85% (active); in experiment [1] (at 50.0 µM), 93.5% (active); in experiment [2] (setting [7]) it was -1% (inactive); in experiment [2] (setting [8]), 82% (active); in experiment [2] (at 50.0 µM), 52.1% (inactive). Moreover, the growth inhibition was 5% (inactive) in experiment [3] (setting [7]); 87% (active) in experiment [3] (setting [8]); 74.6% (active) in experiment [3] (at 50.0 µM); -6% (inactive) in experiment [4] (setting [7]); 57% (inactive) in experiment [4] (setting [8]); 57.9% (inactive) in experiment [4] (at 50.0 µM). Also, the growth inhibition in experiment [5] (setting [7]) was 2% (inactive); in experiment [5] (setting [8]), 80% (active); in experiment [5] (at 50.0 µM), 63.9% (inactive); in experiment [6] (setting [7]), 24% (inactive); in experiment [6] (setting [8]), 94% (active); in experiment [6] (at 50.0 µM), 87.8% (active).
On to `C/C(=N\O)c1cc(Br)cc([N+](=O)[O-])c1O`, for which the growth inhibition in experiment [1] (setting [7]) is 1% (inactive); in experiment [1] (setting [8]), 14% (inactive); in experiment [1] (at 50.0 µM) it was 6.45% (inactive); in experiment [2] (setting [7]), 7% (inactive); in experiment [2] (setting [8]) it was 35% (inactive); in experiment [2] (at 50.0 µM) it was 4.15% (inactive). In addition, the growth inhibition in experiment [3] (setting [7]) was 3% (inactive); in experiment [3] (setting [8]), 27% (inactive); in experiment [3] (at 50.0 µM), 4.95% (inactive); in experiment [4] (setting [7]), 13% (inactive); in experiment [4] (setting [8]), 11% (inactive); in experiment [4] (at 50.0 µM) it was 39% (inactive). For the same compound, the growth inhibition in experiment [5] (setting [7]) is 4% (inactive); in experiment [5] (setting [8]), 10% (inactive); in experiment [5] (at 50.0 µM) it was 8.3% (inactive); in experiment [6] (setting [7]) it was 5% (inactive); in experiment [6] (setting [8]) it was 25% (inactive); in experiment [6] (at 50.0 µM) it was 14.8% (inactive).
Take `CCCCCCCCCCCCCCCCCCOCC(COP(=O)([O-])OCC[N+](C)(C)C)OC` (configuration not stated): the growth inhibition was -16% (inactive) in experiment [1] (setting [7]); -9% (inactive) in experiment [1] (setting [8]); 90% (active) and 20.7% (inactive) in experiment [1] (at 50.0 µM); -4% (inactive) in experiment [2] (setting [7]); -28% (inactive) in experiment [2] (setting [8]); 91.4% (active) and -4.35% (inactive) in experiment [2] (at 50.0 µM). Besides, the growth inhibition in experiment [3] (setting [7]) was -13% (inactive); in experiment [3] (setting [8]), -14% (inactive); in experiment [3] (at 50.0 µM), 91.5% (active) and -31.4% (inactive); in experiment [4] (setting [7]), -1% (inactive); in experiment [4] (setting [8]), -46% (inactive); in experiment [4] (at 50.0 µM) it was 88.2% (active) and 9.5% (inactive). Moreover, the growth inhibition was -16% (inactive) in experiment [5] (setting [7]); -28% (inactive) in experiment [5] (setting [8]); 90.5% (active) and -7.55% (inactive) in experiment [5] (at 50.0 µM); -59% (inactive) in experiment [6] (setting [7]); -88% (inactive) in experiment [6] (setting [8]); -1.25% (inactive) and -47% (inactive) in experiment [6] (at 50.0 µM).
With `CCOC(=O)C1=C(C(=O)c2ccc(OC)cc2)C(c2c(Cl)cccc2Cl)C(C(=O)c2ccc(OC)cc2)=C(C(=O)OCC)N1`, the growth inhibition in experiment [1] (setting [7]) is 8% (inactive); in experiment [1] (setting [8]) it was 19% (inactive); in experiment [1] (at 50.0 µM), 53.9% (inactive); in experiment [2] (setting [7]) it was 6% (inactive); in experiment [2] (setting [8]), 35% (inactive); in experiment [2] (at 50.0 µM) it was 71% (active). In addition, the growth inhibition was 19% (inactive) in experiment [3] (setting [7]); -5% (inactive) in experiment [3] (setting [8]); 70.3% (active) in experiment [3] (at 50.0 µM); -19% (inactive) in experiment [4] (setting [7]); 18% (inactive) in experiment [4] (setting [8]); 88.2% (active) in experiment [4] (at 50.0 µM). In addition, the growth inhibition in experiment [5] (setting [7]) is 14% (inactive); in experiment [5] (setting [8]), 7% (inactive); in experiment [5] (at 50.0 µM), 88.7% (active); in experiment [6] (setting [7]) it was 6% (inactive); in experiment [6] (setting [8]), 0% (inactive); in experiment [6] (at 50.0 µM), 81.8% (active).
